Results: the supplement of paper PMC11732987, “Enantioselective OTUD7B fragment discovery through chemoproteomics screening and high-throughput optimisation” (Communications Chemistry, 2025)

Assays:
Test in all cases: log2 ratio of Biotin-Ahx-Ub-VS probe labelling (fragment/DMSO); higher = less target engagement (more negative = stronger competition), active = hit call of the paper (q ≤ 0.05, log2 ratio ≤ -1)
Conditions in all cases: compound concentration: 200 uM; treatment time: 3 h
USP34 = USP34 (UniProt Q70CQ2)
Summary of the method: (§1)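 Fragment (200 µM) or vehicle was incubated for 3 h with triplicate HEK293T lysate samples of 495 µg, which were then treated with Biotin-Ahx-Ub-VS at 0.5 µM final for 1 h. Labelled DUBs were enriched on NeutrAvidin, digested with LysC and trypsin, and analysed by diaPASEF LC-MS/MS. Values are average log2 fragment/vehicle ratios from an unpaired t-test on global-median-normalised Spectronaut label-free quantities, using proteins with ≥2 unique peptides.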

USP36 = molecular target: T1, USP36 (UniProt Q9P275)
T1 sequence (whole entry): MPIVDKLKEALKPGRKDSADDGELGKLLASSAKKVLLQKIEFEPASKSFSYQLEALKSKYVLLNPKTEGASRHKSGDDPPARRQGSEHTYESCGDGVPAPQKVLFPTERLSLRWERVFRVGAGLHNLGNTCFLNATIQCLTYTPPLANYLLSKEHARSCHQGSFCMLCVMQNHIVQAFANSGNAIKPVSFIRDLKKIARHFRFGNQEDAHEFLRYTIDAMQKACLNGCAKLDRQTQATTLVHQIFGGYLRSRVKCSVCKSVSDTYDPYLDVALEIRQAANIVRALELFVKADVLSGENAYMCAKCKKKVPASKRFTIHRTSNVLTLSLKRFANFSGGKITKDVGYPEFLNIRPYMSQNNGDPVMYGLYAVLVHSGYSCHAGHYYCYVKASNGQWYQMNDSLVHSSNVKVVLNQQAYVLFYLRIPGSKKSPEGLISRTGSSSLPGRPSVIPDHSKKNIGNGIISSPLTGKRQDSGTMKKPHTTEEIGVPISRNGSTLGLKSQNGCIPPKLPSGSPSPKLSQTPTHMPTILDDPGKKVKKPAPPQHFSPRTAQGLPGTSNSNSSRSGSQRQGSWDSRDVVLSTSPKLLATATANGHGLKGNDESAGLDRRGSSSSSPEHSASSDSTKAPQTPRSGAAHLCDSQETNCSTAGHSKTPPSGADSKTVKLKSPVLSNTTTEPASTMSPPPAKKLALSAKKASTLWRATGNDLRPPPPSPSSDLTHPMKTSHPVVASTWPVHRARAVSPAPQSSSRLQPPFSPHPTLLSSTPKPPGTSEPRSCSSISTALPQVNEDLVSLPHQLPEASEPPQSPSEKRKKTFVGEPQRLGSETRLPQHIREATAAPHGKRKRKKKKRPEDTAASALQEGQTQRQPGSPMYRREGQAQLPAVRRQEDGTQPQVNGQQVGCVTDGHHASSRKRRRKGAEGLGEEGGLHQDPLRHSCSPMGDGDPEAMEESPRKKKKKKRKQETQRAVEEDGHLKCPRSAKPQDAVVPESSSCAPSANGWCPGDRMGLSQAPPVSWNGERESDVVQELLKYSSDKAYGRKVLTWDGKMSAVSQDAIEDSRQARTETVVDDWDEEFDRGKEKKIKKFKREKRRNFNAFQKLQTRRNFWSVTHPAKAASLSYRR
Summary of the method: as §1

USP38 = molecular target: T2, USP38 (UniProt Q8NB14)
T2 sequence (whole entry): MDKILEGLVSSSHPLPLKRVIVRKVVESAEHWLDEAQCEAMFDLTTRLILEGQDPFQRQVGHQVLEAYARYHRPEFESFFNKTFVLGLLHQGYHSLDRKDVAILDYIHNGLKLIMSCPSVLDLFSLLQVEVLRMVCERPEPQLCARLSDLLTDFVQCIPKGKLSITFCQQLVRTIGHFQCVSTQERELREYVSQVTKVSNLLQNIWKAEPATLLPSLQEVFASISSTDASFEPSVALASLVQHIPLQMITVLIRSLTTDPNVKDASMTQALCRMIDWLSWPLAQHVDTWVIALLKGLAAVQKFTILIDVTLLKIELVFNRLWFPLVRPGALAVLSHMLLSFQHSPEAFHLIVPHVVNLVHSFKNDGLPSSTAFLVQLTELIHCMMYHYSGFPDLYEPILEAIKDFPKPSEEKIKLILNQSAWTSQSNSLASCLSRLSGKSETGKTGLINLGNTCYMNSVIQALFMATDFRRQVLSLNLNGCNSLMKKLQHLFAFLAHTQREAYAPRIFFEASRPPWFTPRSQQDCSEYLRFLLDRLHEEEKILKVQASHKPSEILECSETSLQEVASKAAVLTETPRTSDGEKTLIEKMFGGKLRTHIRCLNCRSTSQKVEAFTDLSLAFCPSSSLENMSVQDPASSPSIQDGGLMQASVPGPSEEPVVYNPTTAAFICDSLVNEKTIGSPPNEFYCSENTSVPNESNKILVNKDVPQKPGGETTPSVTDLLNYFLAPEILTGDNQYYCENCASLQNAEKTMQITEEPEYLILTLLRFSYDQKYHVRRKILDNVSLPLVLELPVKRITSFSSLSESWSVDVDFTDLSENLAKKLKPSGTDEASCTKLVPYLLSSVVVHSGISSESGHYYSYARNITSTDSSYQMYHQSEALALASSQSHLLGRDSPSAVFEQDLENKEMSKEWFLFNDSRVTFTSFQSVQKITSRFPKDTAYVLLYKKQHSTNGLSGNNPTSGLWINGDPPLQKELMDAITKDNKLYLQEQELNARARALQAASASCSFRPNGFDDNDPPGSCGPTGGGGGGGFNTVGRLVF
Summary of the method: as §1

USP39 = molecular target: T3, USP39 (UniProt Q53GS9)
T3 sequence (whole entry): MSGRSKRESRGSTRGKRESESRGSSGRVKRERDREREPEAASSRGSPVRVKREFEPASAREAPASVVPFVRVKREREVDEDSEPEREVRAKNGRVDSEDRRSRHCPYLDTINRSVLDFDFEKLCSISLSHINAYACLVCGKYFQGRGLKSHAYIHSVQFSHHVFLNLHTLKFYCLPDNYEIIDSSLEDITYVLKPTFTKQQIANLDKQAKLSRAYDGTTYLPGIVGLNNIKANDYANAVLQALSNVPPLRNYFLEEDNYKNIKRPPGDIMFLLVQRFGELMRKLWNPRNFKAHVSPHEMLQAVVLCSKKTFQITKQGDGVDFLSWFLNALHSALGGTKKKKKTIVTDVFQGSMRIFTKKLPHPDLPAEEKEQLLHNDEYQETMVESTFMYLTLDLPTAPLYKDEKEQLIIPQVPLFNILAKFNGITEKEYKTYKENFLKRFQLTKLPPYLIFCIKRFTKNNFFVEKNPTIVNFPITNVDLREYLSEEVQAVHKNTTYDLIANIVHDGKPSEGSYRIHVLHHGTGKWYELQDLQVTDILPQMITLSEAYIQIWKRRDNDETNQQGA
Summary of the method: as §1

USP4 = molecular target: T4, USP4 (UniProt Q13107)
T4 sequence (whole entry): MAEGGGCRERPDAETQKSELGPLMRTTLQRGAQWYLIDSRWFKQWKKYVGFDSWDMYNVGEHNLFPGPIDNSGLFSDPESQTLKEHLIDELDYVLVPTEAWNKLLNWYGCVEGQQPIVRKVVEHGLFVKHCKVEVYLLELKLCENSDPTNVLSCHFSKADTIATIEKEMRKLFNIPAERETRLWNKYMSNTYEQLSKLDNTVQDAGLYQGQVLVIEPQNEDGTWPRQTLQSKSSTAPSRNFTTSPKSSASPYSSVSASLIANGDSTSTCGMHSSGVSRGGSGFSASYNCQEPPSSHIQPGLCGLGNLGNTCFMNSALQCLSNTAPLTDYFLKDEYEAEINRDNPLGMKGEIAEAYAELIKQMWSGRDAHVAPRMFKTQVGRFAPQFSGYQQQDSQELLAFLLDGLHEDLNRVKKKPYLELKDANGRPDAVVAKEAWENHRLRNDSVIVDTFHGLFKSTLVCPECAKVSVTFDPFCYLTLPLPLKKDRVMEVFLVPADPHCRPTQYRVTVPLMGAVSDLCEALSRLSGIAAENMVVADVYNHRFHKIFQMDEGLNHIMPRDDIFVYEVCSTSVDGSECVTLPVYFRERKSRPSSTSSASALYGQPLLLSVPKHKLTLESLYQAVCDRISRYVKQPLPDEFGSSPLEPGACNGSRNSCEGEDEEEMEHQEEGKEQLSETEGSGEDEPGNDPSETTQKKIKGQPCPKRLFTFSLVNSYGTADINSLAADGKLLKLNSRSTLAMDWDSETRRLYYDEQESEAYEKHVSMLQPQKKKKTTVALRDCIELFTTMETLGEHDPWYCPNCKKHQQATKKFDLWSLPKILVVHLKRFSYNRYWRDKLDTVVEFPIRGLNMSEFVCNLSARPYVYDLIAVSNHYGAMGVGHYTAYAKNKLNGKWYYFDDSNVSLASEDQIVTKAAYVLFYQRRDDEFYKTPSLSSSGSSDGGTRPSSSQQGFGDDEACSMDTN
Summary of the method: as §1

Measured: log2 ratio of Biotin-Ahx-Ub-VS probe labelling

Chain of USP34 (Q70CQ2 whole entry, the tested form may be a part): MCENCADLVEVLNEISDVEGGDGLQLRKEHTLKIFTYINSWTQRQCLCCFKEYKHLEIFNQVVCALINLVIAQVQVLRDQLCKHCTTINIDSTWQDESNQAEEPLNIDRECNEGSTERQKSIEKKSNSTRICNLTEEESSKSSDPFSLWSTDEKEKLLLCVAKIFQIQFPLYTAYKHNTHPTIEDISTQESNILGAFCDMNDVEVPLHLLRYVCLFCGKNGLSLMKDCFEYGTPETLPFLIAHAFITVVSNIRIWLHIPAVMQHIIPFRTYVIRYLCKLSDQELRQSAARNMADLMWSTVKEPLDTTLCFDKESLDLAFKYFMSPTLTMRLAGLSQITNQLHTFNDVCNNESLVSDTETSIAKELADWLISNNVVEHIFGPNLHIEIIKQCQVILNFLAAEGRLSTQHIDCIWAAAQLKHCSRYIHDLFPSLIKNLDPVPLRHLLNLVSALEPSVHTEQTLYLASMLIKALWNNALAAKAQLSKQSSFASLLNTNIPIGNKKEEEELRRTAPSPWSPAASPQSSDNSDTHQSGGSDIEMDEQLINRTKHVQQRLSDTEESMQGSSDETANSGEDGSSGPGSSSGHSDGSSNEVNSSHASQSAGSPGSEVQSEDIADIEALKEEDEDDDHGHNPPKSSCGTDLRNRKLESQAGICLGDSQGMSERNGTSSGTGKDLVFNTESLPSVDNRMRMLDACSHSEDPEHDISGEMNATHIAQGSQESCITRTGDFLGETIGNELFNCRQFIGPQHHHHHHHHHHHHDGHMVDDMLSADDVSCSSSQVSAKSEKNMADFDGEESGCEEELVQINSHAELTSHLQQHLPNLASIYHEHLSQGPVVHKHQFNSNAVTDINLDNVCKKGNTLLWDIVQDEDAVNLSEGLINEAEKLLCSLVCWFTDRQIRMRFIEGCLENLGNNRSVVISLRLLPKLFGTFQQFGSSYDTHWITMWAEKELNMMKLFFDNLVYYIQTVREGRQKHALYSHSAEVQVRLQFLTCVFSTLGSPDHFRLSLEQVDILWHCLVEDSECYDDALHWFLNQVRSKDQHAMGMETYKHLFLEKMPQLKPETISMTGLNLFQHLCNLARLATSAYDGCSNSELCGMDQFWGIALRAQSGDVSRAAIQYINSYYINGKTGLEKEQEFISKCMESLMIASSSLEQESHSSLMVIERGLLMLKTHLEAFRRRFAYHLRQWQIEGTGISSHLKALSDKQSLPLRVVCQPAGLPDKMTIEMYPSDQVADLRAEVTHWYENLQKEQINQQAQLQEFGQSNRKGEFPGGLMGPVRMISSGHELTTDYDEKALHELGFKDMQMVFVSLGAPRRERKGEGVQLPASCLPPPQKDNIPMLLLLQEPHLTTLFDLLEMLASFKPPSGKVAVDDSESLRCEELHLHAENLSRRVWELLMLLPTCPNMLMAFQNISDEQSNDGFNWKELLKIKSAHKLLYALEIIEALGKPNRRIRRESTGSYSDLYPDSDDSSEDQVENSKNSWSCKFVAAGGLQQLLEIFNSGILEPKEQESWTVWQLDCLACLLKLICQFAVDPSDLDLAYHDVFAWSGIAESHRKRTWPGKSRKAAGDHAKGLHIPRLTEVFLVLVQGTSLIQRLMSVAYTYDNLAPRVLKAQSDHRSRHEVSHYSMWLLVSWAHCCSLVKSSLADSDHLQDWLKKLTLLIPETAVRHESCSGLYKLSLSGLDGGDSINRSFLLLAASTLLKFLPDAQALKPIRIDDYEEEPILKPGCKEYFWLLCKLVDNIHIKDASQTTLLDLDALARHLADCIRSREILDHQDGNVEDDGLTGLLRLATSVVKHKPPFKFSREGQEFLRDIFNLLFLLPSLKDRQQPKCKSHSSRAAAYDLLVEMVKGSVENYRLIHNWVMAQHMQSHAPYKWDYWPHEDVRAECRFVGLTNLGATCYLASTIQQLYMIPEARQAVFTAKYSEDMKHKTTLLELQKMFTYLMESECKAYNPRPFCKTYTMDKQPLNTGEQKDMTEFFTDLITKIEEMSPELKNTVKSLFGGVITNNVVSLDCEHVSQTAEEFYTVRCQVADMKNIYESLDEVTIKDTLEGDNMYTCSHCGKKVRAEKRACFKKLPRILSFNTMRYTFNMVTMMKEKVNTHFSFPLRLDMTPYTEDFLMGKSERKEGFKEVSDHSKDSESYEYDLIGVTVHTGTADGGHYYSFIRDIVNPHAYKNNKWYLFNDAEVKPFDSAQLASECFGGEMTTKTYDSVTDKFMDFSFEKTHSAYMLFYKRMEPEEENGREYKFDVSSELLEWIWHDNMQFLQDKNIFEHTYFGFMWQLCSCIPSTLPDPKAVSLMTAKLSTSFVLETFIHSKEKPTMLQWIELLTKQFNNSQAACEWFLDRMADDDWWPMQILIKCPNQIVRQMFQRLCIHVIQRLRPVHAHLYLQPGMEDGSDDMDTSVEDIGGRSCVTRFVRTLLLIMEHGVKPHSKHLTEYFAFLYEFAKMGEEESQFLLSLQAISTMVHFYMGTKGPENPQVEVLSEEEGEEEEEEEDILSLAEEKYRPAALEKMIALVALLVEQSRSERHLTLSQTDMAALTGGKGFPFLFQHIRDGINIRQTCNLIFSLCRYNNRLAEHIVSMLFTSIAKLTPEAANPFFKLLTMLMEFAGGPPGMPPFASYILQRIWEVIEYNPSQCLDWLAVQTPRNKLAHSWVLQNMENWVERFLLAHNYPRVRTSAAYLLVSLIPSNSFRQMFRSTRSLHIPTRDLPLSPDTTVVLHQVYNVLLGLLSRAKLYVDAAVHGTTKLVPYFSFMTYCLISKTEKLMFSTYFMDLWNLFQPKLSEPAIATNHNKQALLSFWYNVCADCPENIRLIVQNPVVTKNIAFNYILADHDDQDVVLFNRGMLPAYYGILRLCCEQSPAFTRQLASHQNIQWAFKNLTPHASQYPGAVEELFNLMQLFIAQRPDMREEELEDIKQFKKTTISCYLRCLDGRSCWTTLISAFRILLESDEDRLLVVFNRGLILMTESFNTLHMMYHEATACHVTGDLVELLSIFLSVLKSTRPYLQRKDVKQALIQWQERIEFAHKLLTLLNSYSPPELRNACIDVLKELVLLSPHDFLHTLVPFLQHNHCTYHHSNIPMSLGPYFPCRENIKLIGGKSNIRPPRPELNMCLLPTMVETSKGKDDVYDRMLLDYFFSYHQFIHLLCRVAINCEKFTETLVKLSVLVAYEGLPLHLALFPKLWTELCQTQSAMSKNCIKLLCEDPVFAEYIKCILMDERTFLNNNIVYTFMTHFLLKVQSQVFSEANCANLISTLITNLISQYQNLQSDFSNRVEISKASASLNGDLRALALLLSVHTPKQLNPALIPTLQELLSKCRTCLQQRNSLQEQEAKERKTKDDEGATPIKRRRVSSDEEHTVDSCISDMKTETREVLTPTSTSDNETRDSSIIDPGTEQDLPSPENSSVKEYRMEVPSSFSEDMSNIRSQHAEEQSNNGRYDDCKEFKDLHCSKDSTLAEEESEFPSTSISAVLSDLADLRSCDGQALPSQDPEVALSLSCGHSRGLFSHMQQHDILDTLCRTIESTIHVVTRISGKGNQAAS

C[C@@H](NC(=O)CCl)c1cccc(C#N)c1
inactive: USP34 -0.444 | USP36 0.00395 | USP38 -0.0294 | USP39 0.198 | USP4 0.0193
